The panel holds about 83,000 compounds, 20% with a hit somewhere; the sample as a whole holds those more often.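 For each line, cells grew in 96-well plates with the test compound present at a single concentration for 48 hours.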 Unmarked numbers belong to inactive results. Activity calls are given as the source filed them. Rule for the calls: active = growth percent below 10; inactive = the rest.

This is an account of results in PubChem BioAssay (NCI).

Some test systems named below: T-47D breast; BT-549 breast; MDA-MB-435 melanoma; SW-620 colon; HCT-116 colon; HCC-2998 colon; KM12 colon; MCF7 breast.
Experiment in all cases: NCI-60 one-dose screen, 48 h (100 = growth as untreated, 0 = no growth, -100 = all killed)
What all share (conditions): 10 µM unless noted

In the case of `O=C(OCCCCOC(=O)n1cnc2ccccc21)n1cnc2ccccc21`, the growth with T-47D breast was 92.2%; with BT-549 breast it was 104%; in the assay on MDA-MB-435 melanoma, 103%; in the assay with SW-620 colon, 106%; with HCT-116 colon it was 102%; in the assay on HCC-2998 colon it was 111%. Besides, the growth in the assay on KM12 colon was 104%.
As for `Cc1cccc(-n2c(C)nc3ccc(NC(=O)NCCCl)cc3c2=O)c1`, the growth with T-47D breast is 103%; with BT-549 breast it was 101%; in the assay on MDA-MB-435 melanoma it was 99.2%; in the assay with SW-620 colon, 97.3%; in the assay with HCT-116 colon, 103%; in the assay on HCC-2998 colon, 114%. In addition, the growth with KM12 colon was 106%.
As to `O=C(O)c1cn(C2CC2)c2cc(N3CCN(S(=O)(=O)c4ccc(Cl)c(Cl)c4)CC3)c(F)cc2c1=O`, the growth with T-47D breast was 16.3%; in the assay with BT-549 breast it was -4.65% (active); in the assay on MDA-MB-435 melanoma it was 13%; in the assay on SW-620 colon, 20.7%; with MCF7 breast, 13.5%; with HCC-2998 colon, 24.8%. Also, the growth in the assay with KM12 colon was 14.6%.
For `C=C1C(=O)O[C@H]2[C@H]1CC/C(Cn1cc(-c3ccsc3)nn1)=C\CC[C@@]1(C)O[C@@H]21`, the growth in the assay on T-47D breast is -62% (active); with BT-549 breast, -56.3% (active); in the assay with MDA-MB-435 melanoma, -16% (active); in the assay on SW-620 colon, -71.3% (active); in the assay with HCT-116 colon, -96.4% (active); with HCC-2998 colon, -46.7% (active). In addition, the growth in the assay on KM12 colon was 34.3%.
Turning to `Nc1nc(N)c2nc(CNc3ccc(C(=O)CC(CCC(=O)O)C(=O)O)cc3)cnc2n1` (stereo not given), the growth in the assay on T-47D breast is 49.5%; in the assay with BT-549 breast, 63.3%; with MDA-MB-435 melanoma it was 34.4%; in the assay on SW-620 colon it was 25.7%; in the assay with MCF7 breast, 22.8%; in the assay on KM12 colon, 32.2%.
Take `COc1cccc(NC(=O)c2sc3nc4c(cc3c2N)CCCC4)c1`: the growth with T-47D breast was 41.5%; in the assay on BT-549 breast it was 66.7%; in the assay on MDA-MB-435 melanoma it was -40.2% (active); with SW-620 colon it was 32.1%; with HCT-116 colon, 20.7%; in the assay with HCC-2998 colon, 24.4%. Besides, the growth in the assay on KM12 colon is 23.1%.
For `CCCCCCC[C@@H](O)CC(=O)N[C@H](CCCCN)C(=O)N[C@H](Cc1c[nH]c2ccccc12)C(=O)NC(CCCCN)C(=O)N[C@H](CC(C)C)C(=O)N[C@H](Cc1ccccc1)C(=O)N[C@H](CCCCN)C(=O)N[C@H](CCCCN)C(=O)N[C@H](CC(C)C)C(=O)N1CCCC1C(=O)N[C@H](CCCCN)C(=O)N[C@H](Cc1ccccc1)C(=O)N[C@H](CC(C)C)C(=O)N[C@H](Cc1c[nH]cn1)C(=O)N[C@H](CC(C)C)C(=O)N[C@H](C)C(=O)N[C@H](CCCCN)C(=O)N[C@H](CCCCN)C(=O)N[C@H](Cc1ccccc1)C(=O)O` (stereo not given in full), the growth in the assay on T-47D breast was -39.9% (active); in the assay with BT-549 breast it was -43% (active); with MDA-MB-435 melanoma it was -38.7% (active); in the assay with SW-620 colon it was -52.2% (active); in the assay on HCT-116 colon, -35.7% (active); in the assay on HCC-2998 colon it was -49.2% (active). Besides, the growth in the assay with KM12 colon is -63% (active).
For `C=C1C(=O)O[C@H]2[C@H]1CC/C(COC(=O)NCCc1ccc(Br)cc1)=C\CC[C@@]1(C)O[C@@H]21`, the growth with T-47D breast was -21% (active); with BT-549 breast it was -9.87% (active); in the assay on MDA-MB-435 melanoma, 23.9%; with SW-620 colon, -55.6% (active); in the assay with HCT-116 colon, -72.1% (active); in the assay on HCC-2998 colon it was 71.1%. Also, the growth in the assay on KM12 colon was 55.4%.
Turning to `CC(=O)Nc1nc(C(=O)N2N=C(C)/C(=C/c3ccc(Cl)cc3)C2=O)cs1`, the growth in the assay on T-47D breast was 95.6%; in the assay on BT-549 breast, 97.4%; in the assay on MDA-MB-435 melanoma, 112%; with SW-620 colon, 109%; in the assay on HCT-116 colon, 99.9%; in the assay on HCC-2998 colon, 104%. For the same molecule, the growth in the assay with KM12 colon is 101%.
Consider `COc1cc(-c2cc(/C=C3\CCCCC3=O)[nH]n2)cc(OC)c1OC`, for which the growth was 90.1% in the assay with T-47D breast; 99.7% with BT-549 breast; 102% in the assay on MDA-MB-435 melanoma; 101% in the assay on SW-620 colon; 89% in the assay with HCT-116 colon; 106% in the assay on HCC-2998 colon. Further, in the assay with KM12 colon, the growth is 94.4%.
On to `CCC1CCc2nc3sc(C(=O)Nc4cccc(C)c4)c(N)c3cc2C1` (stereo not given), for which the growth is 96.9% in the assay with T-47D breast; 86.1% with BT-549 breast; -15.9% (active) with MDA-MB-435 melanoma; 18.7% with MCF7 breast; 83.8% with HCT-116 colon; 100% in the assay with HCC-2998 colon.
As to `C=CCc1cc(Cl)cc2c(OC(C)=O)c(C(C)=O)c(-c3ccccc3)nc12`, the growth is 90.8% in the assay on T-47D breast; 116% with BT-549 breast; 108% in the assay with MDA-MB-435 melanoma; 82.1% in the assay on MCF7 breast; 105% in the assay on HCT-116 colon; 118% in the assay on HCC-2998 colon.
As to `C=CCN=C1NC(=O)/C(=C/c2cc(C(C)(C)C)c(O)c(C(C)(C)C)c2)S1`, the growth in the assay with T-47D breast is 47.1%; in the assay on BT-549 breast, 55.6%; in the assay with MDA-MB-435 melanoma, -2.99% (active); with MCF7 breast, 43.8%; with HCT-116 colon it was 46.4%; with HCC-2998 colon, 89.8%.
For `COc1ccc(/C=C/C(=O)c2ccc(B(O)O)cc2)cc1O`, the growth with T-47D breast was 79.2%; with BT-549 breast it was 64.8%; with MDA-MB-435 melanoma it was 3.03% (active); in the assay with SW-620 colon it was 28.5%; in the assay on HCT-116 colon it was 1.46% (active); in the assay on HCC-2998 colon, 49.8%. The growth in the assay on KM12 colon was 9.39% (active).
On to `COc1c(NC[C@H]2OC(O)[C@H](O)[C@@H](O)[C@@H]2O)c(=O)c1=O` (stereo not given in full), for which the growth is 95.3% in the assay on T-47D breast; 112% in the assay with BT-549 breast; 98% in the assay on MDA-MB-435 melanoma; 101% with SW-620 colon; 100% in the assay with HCT-116 colon; 97.9% with HCC-2998 colon. Besides, in the assay on KM12 colon, the growth was 111%.
As to `O=C1N=C(c2c(-c3[nH]c(=O)c4ccc(Br)cc4c3O)c(O)c3ccccc3c2O)C(=O)c2cc(Br)ccc21`, the growth in the assay with T-47D breast is -34.2% (active); in the assay with BT-549 breast it was -25.4% (active); in the assay with MDA-MB-435 melanoma it was -63.4% (active); in the assay with SW-620 colon it was -70.7% (active); in the assay on HCT-116 colon, -21.7% (active); with HCC-2998 colon, -44.3% (active). Further, in the assay on KM12 colon, the growth is -53.2% (active).
As to `CCN(CC)CCSc1c2ccc(Cl)cc2nc2ccc(OC)cc12`, the growth in the assay with T-47D breast is -39.9% (active); in the assay on BT-549 breast it was 107%; in the assay with MDA-MB-435 melanoma, 109%; with SW-620 colon, 4.29% (active); in the assay with HCT-116 colon, 50.3%; with HCC-2998 colon it was 97.3%. In the assay on KM12 colon, the growth was 99.1%.
